Most compounds without a hit are left out; they make up all but 0.69% or so of the library.
Tat transport = E. coli Tat export inhibitors, primary screen, MC4100, TorA-mCherry reporter, fluorescence, single point; inhibition, % at 10 µM; actives 0.036% (n = 340,000); AID 488895, 2010;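 active = mean replicate inhibition at least 50% and at least half of replicates individually reaching 50%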;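 note: exported cargo escapes ClpAP degradation while cytoplasmic cargo is degraded and loses fluorescence; 0% = median of neutral control wells and 100% = median of NaSCN control wells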
PfHsp90 set2 = growth inhibition of PfHsp90-expressing yeast, primary screen, antimalarial PfHsp90 inhibitor project, S. cerevisiae, BacTiter-Glo luminescence, single point, set 2; BacTiter-Glo ATP, 48 h; yeast lacking PDR1 and PDR3 efflux regulators; actives 0.32% (n = 310,000); inhibition, % at 9.4 µM; AID 504621, 2011;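 active = every replicate shows inhibition above about 80%, whatever the replicate mean, limit read from the data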;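 note: 0% = DMSO neutral controls and 100% = 20 µM radicicol positive controls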
E coli growth-1 = E. coli V3065 growth inhibition, primary screen, counter-screen for AddAB inhibitor project, absorbance, OD600. 18 h. inhibition, % at 11.9 µM. actives 0.27% (n = 330,000);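 active = inhibition above the campaign's mean inhibition across all tested compounds plus 3 SD, cut at about 9.9% in these data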;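 note: uninfected addAB+ strain grown without phage in ampicillin broth; 0% = DMSO wells and 100% = ciprofloxacin 0.95 µg/ml wells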
phage Ecoli inh = growth loss of phage-infected E. coli, primary screen, RecBCD inhibitor project, absorbance, with phage, HTS | inhibition, % at 11.9 µM | actives 0.26% (n = 360,000) | AID 651602, 2012; in the data active = inhibition above about 11%
AddAB inh = growth inhibition of E. coli expressing H. pylori AddAB, primary screen, AddAB inhibitor project, absorbance | inhibition, % at 11.9 µM | actives 0.29% (n = 330,000) | AID 435030, 2010; in the data active = inhibition above about 12%;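 note: 0% = vehicle wells of infected cells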
E coli growth-2 = E. coli growth inhibition, primary screen, OD600 | Escherichia coli growth, 23 h; stronger effect = lower value | OD600 absorbance (no concentration beside the values) | actives 0.21% (n = 330,000) | AID 1053175, 2014;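 active = OD600 absorbance below the run mean of sample wells minus 3.6 SD, in any replicate, cut at about 0.56 in these data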
* = called active by the depositor; nt = no result shown.

SMILES | Tat transport | PfHsp90 set2 | E coli growth-1 | phage Ecoli inh | AddAB inh | E coli growth-2
Cc1c(OCC(=O)C(C)(C)C)ccc2c(-c3ccccc3)cc(=O)oc12 | 3 | 96* | 2 | -1 | 2 | 0.66
S=c1[nH]nc(-c2ccccc2)n1N=Cc1cccc(Br)c1 | nt | nt | nt | nt | nt | 0.65
CC(CC(=O)NC(C)c1ccccc1)=NNC(N)=S (configuration not stated) | nt | nt | nt | nt | nt | 0.73
Cc1c(Cl)cccc1NC(=S)N1CCN(c2ncccn2)CC1 | -8 | 0 | -3 | 3 | 1 | 0.69
O=C(COc1c(Br)cc(Br)c2cccnc12)N1CCCCC1 | -11 | -28 | -6 | -5 | -4 | 0.7
Cc1c(-n2c(SCC(C)C)nc3ccccc3c2=O)c(=O)n(-c2ccccc2)n1C | -1 | -5 | 0 | 0 | -2 | 0.39*
CCCOc1ccc(C(=O)NNC(=S)NC(=O)c2ccccc2)cc1 | -1 | 25 | 4 | 0 | -1 | nt
Nc1ncnc2c1ncn2[C@@H]1O[C@H](COP(=O)(O)OP(=O)(O)OP(=O)(O)O)[C@@H](O)[C@H]1O | -4 | 88* | -1 | 3 | -2 | nt
CC[n+]1c(/C=C/N(C)c2ccccc2)oc2ccc(Cl)cc21 | 7 | 1 | -1 | 2 | 2 | nt
O=C(CCSc1ccc(Br)cc1)c1ccc(O)cc1 | 12 | 97* | 4 | 0 | 3 | 0.59
CC#CC(CC)c1ccc2ccn(C)c2c1 (configuration not stated) | nt | nt | nt | nt | nt | 0.68
COc1ccc(N2CCN(c3c(S(=O)(=O)c4ccccc4)cnc4ccc(OC)cc34)CC2)cc1 | 3 | 104* | 0 | -2 | 4 | nt
Cc1ccn2c(C(=O)NN=Cc3ccccc3[N+](=O)[O-])c(C)nc2c1 | nt | nt | nt | nt | nt | 0.68
Cc1ccc2c(c1)C1C(CO2)C(c2ccccc2)[C@]2(C)C(=O)Nc3cc(F)ccc3C(=O)N12 (some centres not stated) | nt | nt | nt | nt | nt | 0.69
CC=CC(=O)N1CC2(CC(c3cccc(NC(=O)COc4ccc(Cl)cc4)c3)=NO2)CC1C(N)=O (configuration not stated) | nt | nt | nt | nt | nt | 0.66
O=C(O)c1ccccc1SSc1ccccc1C(=O)O | 7 | -2 | 13* | 2 | 10 | 0.68
Cc1cc(Cl)ccc1C(=O)C1CCCN(C(=O)c2cncs2)C1 (configuration not stated) | 6 | 96* | 0 | -2 | 0 | 0.68
O=C(/C(=C\c1ccccc1)c1nc2ccccc2[nH]1)c1ccc(Cl)cc1 | 2 | 104* | 1 | -5 | 5 | 0.72
Cc1cc2nc3c(=O)[nH]c(=S)[nH]c3nc2cc1NC(=O)C(F)(F)F | -11 | 27 | 10* | 9 | 7 | 0.66
O=C(CSCc1cccc(Br)c1)NN=Cc1ccc2c(c1)OCO2 | nt | nt | nt | nt | nt | 0.68
O=C(C1=C[C@H](c2ccccc2)C[C@H](OCc2ccc(CO)cc2)O1)N1CCOCC1 | -2 | -16 | 1 | 1 | 1 | 0.65*
C=CC[N@@+]12CC[C@@]34c5ccccc5N5C=C6C7CC8[C@@]9(CC[N@@+]8(CC=C)CC7=CCO)c7ccccc7N(C=C(C(CC31)C(=CCO)C2)C54)C69 (some centres not stated) | nt | nt | nt | nt | nt | 0.72
CCN(CC)C(=S)SSC(=S)N(CC)CC | 24 | 107* | 0 | 6 | -1 | 0.56
O=C(c1ccc(-c2ccccc2)c(F)c1)C1CCCN(C(=O)c2cncs2)C1 (configuration not stated) | 7 | 89* | 1 | 1 | -1 | 0.69
COc1ccc2nc(N3CCCCC3)c(/C=C3\SC(=S)NC3=O)cc2c1 | -5 | 13 | 1 | 2 | 1 | 0.71
SMILES | Tat transport | PfHsp90 set2 | E coli growth-1 | phage Ecoli inh | AddAB inh | E coli growth-2
Cc1ccc(NC(=O)c2cc(N3C(=O)C=CC3=O)ccc2N2CCOCC2)cc1 | 12 | 106* | nt | 2 | nt | 0.62
O=C(Nc1ccncc1)Nc1ccc(F)c(Cl)c1 | -3 | -2 | 1 | 6 | 4 | 0.51*
O=C(O)C1=CC(c2ccc(F)cc2)CC(OCc2ccc(CO)cc2)O1 (configuration not stated) | nt | nt | nt | nt | nt | 0.71
CCc1ccc2c(c1)/C(=C/C(=O)c1cccs1)C(=O)N2 | 3 | 124* | 1 | 1 | 5 | 0.62
COc1ccc(C(=O)NNC(=S)NC(=O)c2ccco2)cc1 | 3 | nt | -1 | -2 | 2 | 0.44*
O=C(CC(=O)NN=Cc1ccc(F)cc1)NN=Cc1ccc(F)cc1 | nt | nt | nt | nt | nt | 0.71
CC(=O)Nc1ccc(C(=O)CCl)cc1 | -17 | nt | -1 | 3 | -1 | 0.41*
Cc1nn(-c2ccccc2)c(N2CCCC2)c1/C=N/NC(=O)c1ccccc1O | 2 | -14 | 2 | -1 | 3 | nt
COC(CC=CC(O)C(C)OCc1ccccc1)OC (configuration not stated) | nt | nt | nt | nt | nt | 0.64
COc1ccc(-n2c(O)c(C=NNS(=O)(=O)c3cc(C)ccc3C)c3ccccc3c2=O)cc1OC | nt | nt | nt | nt | nt | 0.7
C=CC(n1cncn1)C(O)(c1ccccc1)c1ccccc1 (configuration not stated) | 2 | 105* | 3 | 2 | 3 | 0.71
c1ccc2c(c1)[nH]c1ccccc12 | -3 | nt | -1 | 1 | 3 | 0.7
CCN1/C(=C/c2ccc3cc(C)ccc3[n+]2CC)Sc2cc(C)ccc21 | -4 | 94* | nt | 8 | nt | 0.35*
CCOC(=O)C1C2COc3cc(OC)ccc3C2N2C(=O)N(c3ccc(Cl)cc3)C(=O)[C@@]12C (some centres not stated) | nt | nt | nt | nt | nt | 0.54
O=C1OCC(CO)(CO)N=C1NNc1ccc(Cl)c(Cl)c1 | 1 | 101* | -1 | 7 | 1 | 0.18*
COCc1cc(C=NNC(=O)Cc2ccc(Cl)cc2)ccc1OC | nt | nt | nt | nt | nt | 0.25*
O=S(=O)(NC1CC2CCC1C2)c1ccc(Br)cc1 (configuration not stated) | -5 | 108* | 0 | 2 | -1 | 0.64
CC(Sc1nnc(-c2cccs2)n1-c1ccccc1)C(=O)NCc1ccco1 (configuration not stated) | -1 | -4 | -3 | 0 | 1 | 0.71
Oc1ccc(Cl)cc1CNCc1ccc(Cl)cc1 | -3 | -10 | 0 | 5 | 4 | 0.61
O=C1Nc2ccc(Br)cc2/C1=C/C(=O)c1ccc2c(c1)OCO2 | 2 | 106* | 0 | 3 | 1 | 0.6
CN(CC(=O)Nc1cccc(F)c1)C(=O)c1cn(-c2ccccc2)nc1-c1ccc(Cl)cc1 | 14 | 98* | 1 | 5 | 1 | 0.7
COc1ccc(Cc2nc3ccccc3n2CC(=O)NN=Cc2ccc(O)cc2)cc1OC | nt | nt | nt | nt | nt | 0.74
O=C(O)C1Nc2c(Cl)cc(Cl)c(Cl)c2C2C=CCC12 (configuration not stated) | 3 | -46 | -2 | -1 | 1 | 0.68
O=C(/C=C/c1cccc([N+](=O)[O-])c1)Nc1ccc(NC(=O)c2cccs2)cc1 | -1 | 9 | -2 | 1 | 2 | 0.71
COc1ccc(Cl)cc1NS(=O)(=O)c1c(C)nc2sccn2c1=O | 4 | -28 | -1 | 3 | 3 | 0.75
O=C(Nc1cccc(Cl)c1)Nc1ccc2c(c1)OCO2 | 5 | -16 | 6 | 7 | 5 | 0.53*
CCOC(=O)C1C2COc3cc(OC)ccc3C2N2C(=O)N(c3cccc(C)c3)C(=O)[C@]12C (some centres not stated) | nt | nt | nt | nt | nt | 0.69
COCCOC(=O)/C(=C/c1ccc(OC(=O)c2ccccc2)cc1)C(C)=O | -4 | 108* | 4 | nt | 3 | 0.67
CC(=O)Oc1ccccc1C(=O)C=Cc1cccc([N+](=O)[O-])c1 | 0 | 106* | nt | -3 | nt | 0.63
Oc1ccc(N=Nc2nc(-c3ccccc3)c(-c3ccccc3)[nH]2)cc1 | -2 | 100* | 4 | 5 | 9 | 0.67

Screens from PubChem BioAssay.
